Over roughly 110,000 compounds, “z-score” has its median near -0.1; the highest 2% begin near 2. This is one part of a sample in which the highest values are shown more often than they occur. Active and inactive are the calls of the source.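 The calls were made as follows: active = z-score in the third read window above 3 or below -3; inactive = the rest.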

For 113 compounds, z-score results are on record in PubChem BioAssay AID488969 (Vanderbilt High Throughput Screening Facility, 2010).

The target in this assay is Metabotropic glutamate receptor 8 (Rattus norvegicus) (UniProt P70579). Briefly: mGluR8 Gi/Go-coupled signaling modulation – cell-based, rat, thallium flux, HTS, primary screen (AID 488969). As to conditions: HEK293 rat mGluR8, GIRK (G protein-gated inwardly rectifying potassium channel) thallium flux, FluoZin2; at 10 µM; stronger effect = higher value; submaximal glutamate (EC20) added with thallium.
Sequence of Metabotropic glutamate receptor 8 (Rattus norvegicus) (P70579 whole entry, looked up): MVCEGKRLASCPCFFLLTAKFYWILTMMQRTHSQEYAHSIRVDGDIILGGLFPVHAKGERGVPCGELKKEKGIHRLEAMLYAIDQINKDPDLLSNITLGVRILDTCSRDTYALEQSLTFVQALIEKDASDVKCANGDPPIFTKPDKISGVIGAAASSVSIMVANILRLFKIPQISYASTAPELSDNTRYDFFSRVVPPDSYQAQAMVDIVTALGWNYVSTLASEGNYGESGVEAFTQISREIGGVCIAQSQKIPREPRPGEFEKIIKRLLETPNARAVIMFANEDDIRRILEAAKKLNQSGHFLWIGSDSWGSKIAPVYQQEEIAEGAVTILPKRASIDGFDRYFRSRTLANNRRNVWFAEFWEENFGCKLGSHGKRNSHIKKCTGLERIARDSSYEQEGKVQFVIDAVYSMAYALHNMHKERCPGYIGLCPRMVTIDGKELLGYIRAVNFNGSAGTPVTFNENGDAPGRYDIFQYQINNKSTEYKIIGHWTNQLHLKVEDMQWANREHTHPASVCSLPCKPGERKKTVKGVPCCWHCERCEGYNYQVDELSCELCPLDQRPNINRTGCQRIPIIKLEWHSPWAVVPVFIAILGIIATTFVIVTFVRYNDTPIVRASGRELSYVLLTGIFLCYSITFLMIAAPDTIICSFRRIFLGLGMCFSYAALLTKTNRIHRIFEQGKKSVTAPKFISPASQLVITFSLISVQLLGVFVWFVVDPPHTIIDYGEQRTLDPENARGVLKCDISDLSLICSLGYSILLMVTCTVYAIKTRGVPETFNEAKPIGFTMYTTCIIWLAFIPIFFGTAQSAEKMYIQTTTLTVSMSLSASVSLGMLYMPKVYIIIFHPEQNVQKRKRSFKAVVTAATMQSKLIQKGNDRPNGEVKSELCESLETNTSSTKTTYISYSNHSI
In the case of `CCN(C(=O)CN1CCN(c2ccccc2)CC1)c1c(N)n(Cc2ccccc2)c(=O)[nH]c1=O`, the z-score was determined as -0.349.
For the compound `O=c1ccc(/C=C/c2ccccc2)nn1Cc1ccc(Cl)cc1Cl`, the z-score was 0.353.
With `O=C(Nc1nnc(-c2ccc3c(c2)CCCC3)o1)C1CCCCC1` the figure was -0.309; with `O=C(NNC(=O)c1ccc2c(c1)OCO2)NC12CC3CC(CC(C3)C1)C2`, -0.287; with `COc1ccc(NC(=O)/C(=C/c2ccc3c(c2)OCO3)NC(C)=O)cc1`, -0.031.
`COc1ccc(C(=O)NNC(=S)NC(=O)c2cc(-c3ccccc3)nc3ccccc23)cc1`: the z-score worked out at 2.35.
With `CCCN(Cc1ccccc1)C(=S)Nc1cccc(C(F)(F)F)c1` the figure was -0.985; with `Cc1nc(C)c(C(=O)Nc2ccc(Oc3ccccc3)cc2)o1`, 6.45 (active); with `Fc1ccc(NC(=S)Nc2ccc(F)c(Cl)c2)cc1Cl`, -0.0109.
With `Fc1ccc(-c2cc(-c3nnc4n3CCCCC4)c3ccccc3n2)cc1` the figure was -0.316; with `CNC(=S)NN(c1ccccc1)c1ccccc1`, -0.0349; with `COc1cccc(C(=O)Nc2ccccc2)c1`, -0.0644.
With `S=C(NC12CC3CC(CC(C3)C1)C2)N1CCCC1` the figure was -0.0857; with `O=C(CNC(=O)c1ccccc1F)NCCOc1cccc(Cl)c1Cl`, -0.0129; with `COc1cc(CNc2nc(C)c([N+](=O)[O-])c(C)c2C#N)cc(OC)c1`, -0.18.
`CN(C)CCCNS(=O)(=O)c1ccc(N2CCC(c3ccc(Cl)cc3)=N2)cc1` returned a z-score of 2.59.
With `Cc1ccc(Cn2c(=N)n(CC(O)c3ccco3)c3ccccc32)cc1` (stereo not drawn) the figure was 1.09; with `CCN(CC)c1ccc(NC(=O)CSc2nc3ccccc3c(=O)[nH]2)cc1`, -0.106; with `CCCCc1nc(NCc2ccccc2)c(C#N)c2c1COC(C)(C)C2`, 0.531.
To `CCNc1nc(NCC)nc(C(=O)Nc2ccccc2)n1` belongs -0.0479; to `Cc1ccc(NC(=O)CN2C(=O)C3CCCCN3C(=O)c3ccccc32)cc1` (stereo not drawn), 0.0289.
To `CCCCNC(=S)Nc1cc([N+](=O)[O-])ccc1C` belongs 0.706.
Regarding `CCn1c(=NC(=O)CSC(C)=O)sc2ccccc21`, the z-score was 3.49 (active).
To `CC(=O)Nc1ccc(SCC(=O)c2cc(C)n(-c3ccccc3F)c2C)cc1` belongs 4.45 (active).
To `COC(=O)C1(S(=O)(=O)c2cc(Br)cc3c2N(C(C)=O)CC3)CC1` belongs -0.117; to `CC(C)(C)S(=O)c1cccs1` (stereo not drawn), 0.555; to `COc1ccc(Cl)cc1NC(=O)c1ccco1`, -0.426.
With `Cc1cccc(C)c1-n1c(C)cc(/C=N/NC(=O)c2ccncc2)c1C` the figure was 0.0638; with `COc1ccc(N2C(=O)CC(Nc3ccc(C)cc3)C2=O)cc1` (stereo not drawn), -0.557; with `Oc1[nH]c2ccccc2c1N=Nc1nc2ccccc2s1`, 2.12.
Compound `Cc1noc(C)c1C(=O)NCCc1ccc(Cl)cc1` gave a z-score of -0.377.
With `CCc1nnc(NC(=O)CSc2nnc(-c3cccnc3)n2CCc2ccccc2)s1` the figure was 0.167.
With `COc1ccc(C(=O)NC(=S)N2CCCCC2)cc1` the figure was 3.44 (active).
Compound `COC(=O)c1cccc(NC(=S)Nc2cccc(Cl)c2Cl)c1` returned a z-score of 2.5.
`CCn1c(SCc2cccc(C)c2)nnc1-c1ccccc1` returned a z-score of -0.431.
With `O=C(Nc1nnc(-c2cccs2)o1)c1cccc(C(F)(F)F)c1` the figure was 14.1 (active); with `CCOC(=O)C1CCN(C(=O)COc2ccc(Cl)cc2Cl)CC1`, -0.471; with `CC(OC(=O)C1=COCCO1)C(=O)Nc1ccc(Oc2ccccc2)cc1` (stereo not drawn), 0.0205.
With `CCOC(=O)c1ccc(-n2c(C)ccc2C)cc1` the figure was -0.201; with `CCC(=O)Nc1nnc(-c2ccco2)o1`, 2.14.
`COc1c(Cl)cc(Cl)cc1CNCCNCCO` showed a z-score of 0.598.
To `Cc1ccc(C(=O)C(C(=O)/C=C/c2ccccc2)=C2SCCCS2)cc1` belongs 0.0319.
To `COc1ccc(CNCCC(c2ccccc2)c2ccc3c(c2)OCO3)cc1` (stereo not drawn) belongs 2.28; to `CC(C)Cn1c(SCC(=O)N2CCCCC2)nc2ccccc2c1=O`, -0.537.
`CC1CCCCN1C/C=C/c1ccccc1[N+](=O)[O-]` (stereo not drawn) registered a z-score of -0.203.
`N#Cc1ccc(OCC(=O)N/N=C2\CCc3ccccc32)cc1` yielded a z-score of -0.239.
With `Cc1ccc(C)c(NC(=S)NNC(=O)c2ccc(Br)o2)c1` the figure was 0.537; with `O=C(Nc1ccccc1)Nc1nnc(-c2ccccc2)o1`, -0.193.
With `CC(C)(C)c1nnc(N/N=C/c2ccccc2O)n(N)c1=O` the figure was -0.149; with `CNC(=S)N/N=C(\C)c1ccc(Cl)s1`, 3.13 (active).
With `CCN(CC)C(=O)CSCc1cnn(-c2ccccc2)c1-n1cccc1` the figure was 0.216.
Compound `CNC(=S)NNC(=O)c1sccc1C` yielded a z-score of -0.0354.
With `Cc1ccc(C)c2[nH]c(=O)c(CN(CCN3CCCC3)C(=O)Nc3ccc(F)cc3)cc12` the figure was 0.644.
With `COc1cccc2cc(C(=O)N3CCN(c4ncccn4)CC3)c(=O)oc12` the figure was -0.344; with `CS(=O)(=O)N1N=C(c2ccc3nccnc3c2)CC1c1ccccc1` (stereo not drawn), -0.111.
`Cc1nn(CC(=O)NCc2ccc(OC(C)C)cc2)c(=O)c2cc3occc3n12`: the z-score was -0.4.
To `S=c1[nH]nc(-c2cccnc2)n1C1CCCCC1` belongs 0.738; to `COc1ccc(-c2nnc(NC(=O)C(C)C)o2)cc1`, 2.14; to `Cc1ccc(C)c(NC(=S)c2ccc3ccccc3n2)c1`, 0.103.
Regarding `COC(=O)c1ccc(C(C(=O)NCc2ccccc2)N(Cc2ccco2)C(=O)c2cnccn2)cc1` (stereo not drawn), the z-score is 0.053.
To `CCOC(=O)c1cnc2ccc(OCC)cc2c1N1CCN(c2ccccc2OC)CC1` belongs -0.8; to `CC1=C(C(=O)Nc2cc(C)ccc2C)C(c2cccs2)NC(=S)N1` (stereo not drawn), -0.0019; to `Fc1cccc2sc(Nc3nc4ccccc4s3)nc12`, 2.21.
To `O=c1c2cc(Cl)ccc2[nH]c(=S)n1Cc1ccccn1` belongs 1.21; to `Cc1[nH]n(-c2ccccc2)c(=O)c1C=Nc1cccc2cccnc12`, 0.652; to `O=C(COc1ccccc1Cl)NC(=S)N1CCc2ccccc21`, 12.1 (active).
As to `COc1cc(/C=N/NC(=O)c2ccc([N+](=O)[O-])cc2Cl)cc(Br)c1O`, the z-score stood at 0.0738.
To `COc1cc(/C=N/OCC(=O)NC2CCCCC2)ccc1OCc1ccccc1` belongs -0.752; to `COc1ccc(/C=C2\CCCC(C(=O)C(F)(F)F)=C2O)cc1`, 2.59.
Turning to `O=C(O)C1CCN(C(=O)c2ccccc2Cl)CC1`, the z-score was -0.551.
With `O=C(CCSCCC(=O)NCc1ccc(F)cc1)NCc1ccc(F)cc1` the figure was -0.471; with `O=C(COc1ccccc1)NCCc1cn2ccsc2n1`, 0.183; with `N#Cc1ccc(N2CCc3ccccc3C2)c([N+](=O)[O-])c1`, 0.175.
`CC1(C)COC(c2cc([N+](=O)[O-])ccc2Cl)=N1` gave a z-score of -0.41.
Take `CCOC(=O)N1CCC(NCCNC(=O)c2ccccc2)CC1`: the z-score is 0.292.
With `COc1cc2c(cc1NC(=O)CSc1ccccc1)oc1ccccc12` the figure was -0.258.
`FC(F)(F)c1ccccc1NC(=S)N1CCN(c2ncccn2)CC1` registered a z-score of -0.0651.
To `CCOc1c2ccc(C(=O)NCCc3ccc(C)cc3)cc2nn1CC` belongs -0.287; to `CCOc1ccc(-n2nnnc2SCC(=O)N2CCOCC2)cc1`, -0.126.
To `CCCCOc1ccc(C(C)NC(=O)CCS(=O)(=O)Cc2ccccc2Cl)cc1` (stereo not drawn) belongs 0.131; to `O=C1CC(c2ccc3c(c2)OCO3)C2=C(CCCC2=O)N1` (stereo not drawn), -0.2; to `Cc1cccc(N2C(=S)N=C(Nc3c(C)cccc3C)C23CCOC(C)(C)C3)c1` (stereo not drawn), -0.179.
To `Cc1onc(-c2ccccc2)c1C(=O)NC(=S)Nc1sc2c(c1C#N)CCCC2` belongs 4.1 (active).
`CCCCn1nnc(NC(=O)COc2ccc(Cl)c(C)c2)n1` had a z-score of 0.0561.
With `O=C1NC(=O)C(=C2CCCCCC2)S1` the figure was 0.367.
With `Cc1ccc(-n2c(SCC(N)=O)nnc2-c2ccccn2)cc1C`, the z-score is 0.0328.
To `CCc1ccc(S(=O)(=O)NCc2cn3c(C)csc3n2)s1` belongs 0.337; to `S=c1[nH]nc(-c2cc(-c3ccco3)[nH]n2)n1-c1ccccc1`, -0.141; to `O=C(CCC(=O)Nc1ccccc1)NNC(=O)C(c1ccccc1)c1ccccc1`, 0.336.
Take `COc1ccc(NC(=O)C(=O)NNC(=O)c2cccs2)cc1`: the z-score was 7.11 (active).
Compound `C=CCn1c(SCc2c(F)c(F)c(F)c(F)c2F)nc(O)cc1=O` returned a z-score of -0.151.
To `CCOc1ccc2nc(NC(=S)N(C)C)sc2c1` belongs -0.436; to `C/C(=N\NC(=O)OC(C)(C)C)c1cccc([N+](=O)[O-])c1`, -0.272.
With `O=C(Nc1nccs1)c1ccc2nccnc2c1` the figure was 0.133; with `Cc1cc(C(=O)NC(C)c2ccc3c(c2)OCO3)cs1` (stereo not drawn), 0.0632; with `O=c1c(O)c(-c2ccc3c(c2)OCO3)oc2ccccc12`, -0.981.
To `COc1ccc(C(=O)Nc2ccc(S(=O)(=O)NCc3ccco3)cc2)cc1OC` belongs 3.13 (active); to `CC1CC(=S)Nc2ccccc2N1Cc1ccccc1` (stereo not drawn), 1.32; to `Cc1cc(Oc2ccc(C)c(Cl)c2)nc(SCC(=O)c2ccccc2)n1`, -0.36.
Compound `COc1cccc(C(=O)Nc2c(F)c(F)c(F)c(F)c2F)c1` displayed a z-score of -0.711.
With `CCN(CC)S(=O)(=O)c1ccc(N=Nc2c(C)[nH]n(C(N)=S)c2=O)cc1` the figure was 0.608.
`CCOC(=O)C(CCOc1cccc(CC)c1)C(=O)OCC` showed a z-score of -0.709.
With `CCOC(=O)c1ccccc1NC(=O)Nc1ccc(OC)c(OC)c1` the figure was 0.154.
To `O=C(CSc1c[nH]c2ccccc12)NCC1CCCO1` (stereo not drawn) belongs -0.0605; to `Cc1sc2ncnc(NCc3ccco3)c2c1C`, -0.47; to `CC1(C)C2CC=C(/C=N/n3cnnc3)C1C2` (stereo not drawn), 2.
To `Cc1nc2ccccc2c(=O)n1/N=C/c1ccc(O)cc1` belongs 0.481; to `O=C1C(C=NCc2ccccn2)=C(O)c2ccccc21`, -0.00613; to `COc1cc2c(C(=O)N3CCN(C4CCCCC4)CC3)cn(CC(C)C)c(=O)c2cc1OC`, 2.68.
With `CC1=C(C(=O)Nc2ccccc2)C(c2ccco2)C(C#N)=C(SCC(=O)Nc2cccc(C)c2C)N1` (stereo not drawn), the z-score was 0.693.
To `COc1cc(CNc2ccccc2SC)ccc1O` belongs 1.58; to `COC(=O)c1ccc(Cl)c(NC(=O)CN2CCN(Cc3ccccc3)CC2)c1`, -0.236; to `CCOC(=O)N1CCN(Cc2nc(N)nc(Nc3ccccc3C)n2)CC1`, -0.106.
